{"source": "the supplement of paper PMC3414501", "key": {"[1]": {"tested_on": "S. cerevisiae AD1-9 (efflux-pump deficient), vegetative growth in YPD", "assay": "growth sensitivity score (doubling time z-score vs DMSO controls); higher = slower growth, strongly negative scores also mark growth inhibition (complete suppression), active = hit call of the paper", "procedure,_shortened": "(§1)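 Yeast (Saccharomyces cerevisiae BY4741 and AD1-9) was grown in rich medium in microtiter plates from a starting OD600 of 0.065, with optical density read every 15 min over 24 hours. The growth sensitivity score was the difference between compound and solvent-only means, divided by the solvent-only standard deviation. Every experiment had eight solvent-only wells.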"}, "[2]": {"tested_on": "S. cerevisiae BY4741 (wild-type), vegetative growth in YPD", "assay": "growth sensitivity score (doubling time z-score vs DMSO controls); higher = slower growth, strongly negative scores also mark growth inhibition (complete suppression), active = hit call of the paper", "procedure,_shortened": "as §1"}, "[3]": {"tested_on": "S. cerevisiae SK1 pCDA2-eGFP (USY613), sporulating", "assay": "CDA2-GFP sporulation assay sensitivity score (z-score vs DMSO controls); higher = stronger inhibition of sporulation, active = hit call of the paper"}}, "note": "Where a name gives a salt, the structure may show the parent alone.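 Wherever CDA2-GFP sporulation assay sensitivity score (z-score vs DMSO controls) is given: active if sensitivity score above 5.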"}
{"smiles": "CN(CCCN1c2ccccc2CCc2ccccc21)CC(=O)c1ccc(Cl)cc1", "note": "[Lofepramine] (stock concentration (mM, diluted 1:100): 10)", "values": [{"measurement": "growth sensitivity score", "setting": "[1]", "result": "51.9 (active)"}, {"measurement": "growth sensitivity score", "setting": "[2]", "result": "3.15 (active)"}]}
{"smiles": "CC[N+](C)(CC)CCOC(=O)C(O)(c1ccccc1)C1CCCCC1", "note": "(centres undefined) [Oxyphenonium bromide] (stock concentration (mM, diluted 1:100): 10)", "values": [{"measurement": "CDA2-GFP sporulation assay sensitivity score", "setting": "[3]", "result": "0.76 (inactive)"}, {"measurement": "growth sensitivity score", "setting": "[1]", "result": "-1.02 (inactive)"}, {"measurement": "growth sensitivity score", "setting": "[2]", "result": "0.39 (inactive)"}]}
{"smiles": "CCc1nn(CCCN2CCN(c3cccc(Cl)c3)CC2)c(=O)n1CCOc1ccccc1", "note": "[Nefazodone] (stock concentration (mM, diluted 1:100): 9.3)", "values": [{"measurement": "CDA2-GFP sporulation assay sensitivity score", "setting": "[3]", "result": "5.84 (active)"}, {"measurement": "growth sensitivity score", "setting": "[2]", "result": "9.68 (active)"}]}
{"smiles": "CN(C)CC[C@@H](c1ccc(Cl)cc1)c1ccccn1", "note": "[Dexchlorpheniramine maleate] (stock concentration (mM, diluted 1:100): 7)", "values": [{"measurement": "CDA2-GFP sporulation assay sensitivity score", "setting": "[3]", "result": "7.64 (inactive)"}, {"measurement": "growth sensitivity score", "setting": "[1]", "result": "-0.12 (inactive)"}, {"measurement": "growth sensitivity score", "setting": "[2]", "result": "0.54 (inactive)"}]}
{"smiles": "CCN(CC)CC1CCCCN1CC(=O)N1c2ccccc2C(=O)Nc2cccnc21", "note": "(centres undefined) [Otenzepad] (stock concentration (mM, diluted 1:100): 10)", "values": [{"measurement": "CDA2-GFP sporulation assay sensitivity score", "setting": "[3]", "result": "0.65 (inactive)"}, {"measurement": "growth sensitivity score", "setting": "[1]", "result": "-1.89 (inactive)"}, {"measurement": "growth sensitivity score", "setting": "[2]", "result": -2.57}]}
{"smiles": "CC(C)(C)NC(=O)[C@@H]1CN(Cc2cccnc2)CCN1C[C@@H](O)C[C@@H](Cc1ccccc1)C(=O)N[C@H]1c2ccccc2C[C@H]1O", "note": "[Indinavir sulphate] (stock concentration (mM, diluted 1:100): 8.6)", "values": [{"measurement": "CDA2-GFP sporulation assay sensitivity score", "setting": "[3]", "result": "-1.29 (inactive)"}, {"measurement": "growth sensitivity score", "setting": "[1]", "result": -2.58}, {"measurement": "growth sensitivity score", "setting": "[2]", "result": "0 (inactive)"}]}
{"smiles": "CCOc1cc(N)c(Cl)cc1C(=O)NCC1CN(Cc2ccc(F)cc2)CCO1", "note": "(centres undefined) [Mosapride citrate] (stock concentration (mM, diluted 1:100): 6.9)", "values": [{"measurement": "CDA2-GFP sporulation assay sensitivity score", "setting": "[3]", "result": "1.67 (inactive)"}, {"measurement": "growth sensitivity score", "setting": "[1]", "result": "17.2 (active)"}, {"measurement": "growth sensitivity score", "setting": "[2]", "result": "3.25 (active)"}]}
{"smiles": "COc1ccc(CCN(C)CCCC(C#N)(c2ccc(OC)c(OC)c2)C(C)C)cc1OC", "note": "(centres undefined) (stock concentration (mM, diluted 1:100): 10)", "values": [{"measurement": "CDA2-GFP sporulation assay sensitivity score", "setting": "[3]", "result": "2.38 (inactive)"}, {"measurement": "growth sensitivity score", "setting": "[2]", "result": "0.01 (inactive)"}]}
{"smiles": "Cc1nc(=O)c2cc(CN(C)c3ccc(C(=O)N[C@@H](CCC(=O)O)C(=O)O)s3)ccc2[nH]1", "note": "[Raltitrexed] (stock concentration (mM, diluted 1:100): 10)", "values": [{"measurement": "CDA2-GFP sporulation assay sensitivity score", "setting": "[3]", "result": "-2.11 (inactive)"}, {"measurement": "growth sensitivity score", "setting": "[1]", "result": -3.39}, {"measurement": "growth sensitivity score", "setting": "[2]", "result": "-0.14 (inactive)"}]}
{"smiles": "O=C(O)c1cc(/N=N/c2ccc(S(=O)(=O)Nc3ccccn3)cc2)ccc1O", "note": "[Sulfasalazine] (stock concentration (mM, diluted 1:100): 10)", "values": [{"measurement": "CDA2-GFP sporulation assay sensitivity score", "setting": "[3]", "result": "2.13 (inactive)"}, {"measurement": "growth sensitivity score", "setting": "[1]", "result": -2.95}, {"measurement": "growth sensitivity score", "setting": "[2]", "result": -2.26}]}
{"smiles": "CCOC(=O)N1CCC(=C2c3ccc(Cl)cc3CCc3cccnc32)CC1", "note": "[Loratadine] (stock concentration (mM, diluted 1:100): 10)", "values": [{"measurement": "CDA2-GFP sporulation assay sensitivity score", "setting": "[3]", "result": "3.83 (inactive)"}, {"measurement": "growth sensitivity score", "setting": "[2]", "result": "335 (active)"}]}
{"smiles": "O=C1Nc2ccc(Cl)cc2[C@@](C#CC2CC2)(C(F)(F)F)O1", "note": "[Efavirenz] (stock concentration (mM, diluted 1:100): 10.1)", "values": [{"measurement": "CDA2-GFP sporulation assay sensitivity score", "setting": "[3]", "result": "-2.28 (inactive)"}, {"measurement": "growth sensitivity score", "setting": "[2]", "result": "40.5 (active)"}]}
{"smiles": "CN(CCOc1ccc(NS(C)(=O)=O)cc1)CCc1ccc(NS(C)(=O)=O)cc1", "note": "[Dofetilide] (stock concentration (mM, diluted 1:100): 10)", "values": [{"measurement": "CDA2-GFP sporulation assay sensitivity score", "setting": "[3]", "result": "-0.99 (inactive)"}, {"measurement": "growth sensitivity score", "setting": "[1]", "result": "-1.59 (inactive)"}, {"measurement": "growth sensitivity score", "setting": "[2]", "result": -2.19}]}
